Active and inactive are the calls of the source. Rule for the calls: active = hit-call score of the fitted dose curve at least 0.9, where 1 is the maximum; inactive = score below 0.9.
What was measured:
Conditions in all cases: mRNA level, 48 h; actives raise or lower the signal
[1] = read-out: ABC Transporter (ABCB1), ABCB1 (gene 5243); assay: LTEA_HepaRG_ABCB1: Life Technologies and Expression Analysis (LTEA) Assay for ABC Transporter (ABCB1) using HepaRG (AID 2283460)
Method in brief: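 HepaRG cells exposed in duplicate for 48 h in serum-free induction medium to eight half-log concentrations up to 100 uM in 0.5% DMSO. ABCB1 mRNA quantified by qRT-PCR, normalised to ACTB, GAPDH and POLR2A; fitted bidirectionally versus DMSO.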

[2] = read-out: growth arrest and DNA damage 45 (GADD45B), GADD45B (gene 4616); assay: LTEA_HepaRG_GADD45B: Life Technologies and Expression Analysis (LTEA) Assay for growth arrest and DNA damage 45 (GADD45B) using HepaRG (AID 2283461)
Method in brief: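 Differentiated human HepaRG cells in serum-free induction medium exposed 48 h in duplicate to eight concentrations, top 100 uM, half-log steps, 0.5% DMSO. GADD45B mRNA by TaqMan qRT-PCR, normalized to ACTB, GAPDH, POLR2A; bidirectional fit versus DMSO.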

[3] = read-out: ABC Transporter (ABCC3), ABCC3 (gene 8714); assay: LTEA_HepaRG_ABCC3: Life Technologies and Expression Analysis (LTEA) Assay for ABC Transporter (ABCC3) using HepaRG (AID 2283462)
Method in brief: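 Differentiated human HepaRG cells exposed 48 h in serum-free induction medium, 0.5% DMSO vehicle, 8-point half-log series to 100 uM in duplicate. ABCC3 mRNA by qRT-PCR, normalised to ACTB, GAPDH, POLR2A; bidirectional fit vs DMSO.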

[4] = read-out: ABC Transporter (ABCB11), ABCB11 (gene 8647); assay: LTEA_HepaRG_ABCB11: Life Technologies and Expression Analysis (LTEA) Assay for ABC Transporter (ABCB11) using HepaRG (AID 2283463)
Method in brief: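 Differentiated human HepaRG cells in serum-free induction medium, dosed in duplicate for 48 h. Eight-point half-log series from 100 uM in 0.5% DMSO; ABCB11 mRNA by qRT-PCR, normalized to ACTB, GAPDH, POLR2A, fitted bidirectionally versus DMSO.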

[5] = read-out: ABC Transporter (ABCC2), ABCC2 (gene 1244); assay: LTEA_HepaRG_ABCC2: Life Technologies and Expression Analysis (LTEA) Assay for ABC Transporter (ABCC2) using HepaRG (AID 2283464)
Method in brief: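 Differentiated HepaRG cells in serum-free induction medium exposed 48 h to eight half-log concentrations up to 100 uM, 0.5% DMSO, in duplicate. ABCC2 mRNA measured by qRT-PCR (TaqMan, Fluidigm), normalized to ACTB, GAPDH and POLR2A. Fitted in both directions against DMSO.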

[6] = read-out: Broad substrate specificity ATP-binding cassette transporter ABCG2 (Homo sapiens) (UniProt Q9UNQ0); assay: LTEA_HepaRG_ABCG2: Life Technologies and Expression Analysis (LTEA) Assay for ABC Transporter (ABCG2) using HepaRG (AID 2283465)
Method in brief: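 Differentiated HepaRG cells were exposed for 48 h in serum-free induction medium to 8 half-log concentrations, top 100 uM, in 0.5% DMSO. ABCG2 mRNA was measured by qRT-PCR, normalized to ACTB, GAPDH and POLR2A, with bidirectional fitting versus DMSO.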

[7] = read-out: ATP-citrate lyase (ACLY), ACLY (gene 47); assay: LTEA_HepaRG_ACLY: Life Technologies and Expression Analysis (LTEA) Assay for ATP-citrate lyase (ACLY) using HepaRG (AID 2283466)
Method in brief: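 Differentiated HepaRG cells exposed 48 h in serum-free induction medium to eight half-log concentrations up to 100 uM in 0.5% DMSO, duplicates. Transcript measured by Fluidigm TaqMan qRT-PCR, normalized to ACTB, GAPDH, POLR2A; bidirectional fit versus DMSO.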

[8] = read-out: Peroxisomal acyl-coenzyme A oxidase 1 (ACOX1) gene, ACOX1 (gene 51); assay: LTEA_HepaRG_ACOX1: Life Technologies and Expression Analysis (LTEA) Assay for Peroxisomal acyl-coenzyme A oxidase 1 (ACOX1) gene using HepaRG (AID 2283467)
Method in brief: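 HepaRG cells, plated 48 h then switched to serum-free induction medium, were exposed in duplicate for 48 h to 8-point half-log concentrations up to 100 uM in 0.5% DMSO. ACOX1 mRNA was measured by qRT-PCR, normalized to ACTB/GAPDH/POLR2A, and fitted bidirectionally versus DMSO.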

[9] = read-out: Alkaline Phosphatase, Placental (ALPP) gene, ALPP (gene 250); assay: LTEA_HepaRG_ALPP: Life Technologies and Expression Analysis (LTEA) Assay for Alkaline Phosphatase, Placental (ALPP) gene using HepaRG (AID 2283468)
Method in brief: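 HepaRG cells plated 48 h, then exposed in duplicate for 48 h in serum-free induction medium to 8-point half-log series from 100 uM in 0.5% DMSO. ALPP mRNA by TaqMan qRT-PCR, normalized to ACTB/GAPDH/POLR2A; bidirectional fit versus DMSO.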

[10] = read-out: Bcl-2 (BAD) gene, BAD (gene 572); assay: LTEA_HepaRG_BAD: Life Technologies and Expression Analysis (LTEA) Assay for Bcl-2 (BAD) gene using HepaRG (AID 2283469)
Method in brief: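 Differentiated HepaRG cells were exposed in duplicate in 0.5% DMSO for 48 h to eight-point half-log concentrations up to 100 uM. BAD mRNA was measured by Fluidigm TaqMan qRT-PCR, normalized to ACTB, GAPDH and POLR2A, and fitted bidirectionally against DMSO.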

[11] = read-out: Bcl-2 (BAX) gene, BAX (gene 581); assay: LTEA_HepaRG_BAX: Life Technologies and Expression Analysis (LTEA) Assay for Bcl-2 (BAX) gene using HepaRG (AID 2283470)
Method in brief: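 HepaRG (human liver), 48 h exposure, duplicate wells. 8-pt curve, half-log from 100 uM, 0.5% DMSO. BAX transcript by TaqMan qRT-PCR; ACTB/GAPDH/POLR2A normalization; gain or loss vs DMSO baseline.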

[12] = read-out: adenosine kinase (ADK) gene, ADK (gene 132); assay: LTEA_HepaRG_ADK: Life Technologies and Expression Analysis (LTEA) Assay for adenosine kinase (ADK) gene using HepaRG (AID 2283471)
Method in brief: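 Differentiated HepaRG cells dosed 48 h in serum-free induction medium, 0.5% DMSO vehicle, eight half-log concentrations from 100 uM, in duplicate. ADK mRNA by TaqMan qRT-PCR normalised to ACTB, GAPDH, POLR2A; bidirectional fit versus DMSO.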

[13] = read-out: Alpha-fetoprotein (AFP) gene, AFP (gene 174); assay: LTEA_HepaRG_AFP: Life Technologies and Expression Analysis (LTEA) Assay for Alpha-fetoprotein (AFP) gene using HepaRG (AID 2283472)
Method in brief: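 HepaRG, single lot; 48 h post-plating -> serum-free induction medium; cpd 8-pt, 100 uM top, half-log, 0.5% DMSO, duplicate, 48 h. RNA -> qRT-PCR AFP, norm ACTB/GAPDH/POLR2A. Bidirectional fit vs DMSO.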

[14] = read-out: BCL2L11 (gene 10018); assay: LTEA_HepaRG_BCL2L11: Life Technologies and Expression Analysis (LTEA) Assay for Bcl-2 (BCL2L11) gene using HepaRG (AID 2283473)
Method in brief: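 Differentiated human HepaRG cells were exposed 48 h in serum-free induction medium to eight half-log concentrations up to 100 uM in 0.5% DMSO, in duplicate. BCL2L11 mRNA was quantified by TaqMan qRT-PCR, normalized to ACTB, GAPDH and POLR2A; induction or repression fitted versus DMSO.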

[15] = read-out: Apolipoprotein A-V (APOA5) gene, APOA5 (gene 116519); assay: LTEA_HepaRG_APOA5: Life Technologies and Expression Analysis (LTEA) Assay for Apolipoprotein A-V (APOA5) gene using HepaRG (AID 2283474)
Method in brief: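 Differentiated HepaRG cells in serum-free induction medium, exposed 48 h in duplicate to eight half-log concentrations topping at 100 uM (0.5% DMSO). APOA5 mRNA by Fluidigm TaqMan qRT-PCR, normalized to ACTB, GAPDH and POLR2A; bidirectional fit versus DMSO.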

[16] = read-out: Apoptosis regulator Bcl-2 (Homo sapiens) (UniProt P10415); assay: LTEA_HepaRG_BCL2: Life Technologies and Expression Analysis (LTEA) Assay for Bcl-2 gene using HepaRG (AID 2283475)
Method in brief: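 HepaRG, plated 48 h then switched to serum-free induction medium; dosed 48 h, 8 conc. (max 100 uM, half-log steps), duplicate, 0.5% DMSO. Lysis in RLT, RNA isolated, TaqMan qRT-PCR for BCL2; ACTB/GAPDH/POLR2A normalisation; bidirectional fit vs DMSO.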

[17] = read-out: Bcl-2 (BID) gene, BID (gene 637); assay: LTEA_HepaRG_BID: Life Technologies and Expression Analysis (LTEA) Assay for Bcl-2 (BID) gene using HepaRG (AID 2283476)
Method in brief: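 Transcript levels of BID, measured by qRT-PCR and normalized to three housekeeping genes, were fitted bidirectionally against DMSO controls. Cells were HepaRG, dosed 48 h at up to 100 uM.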

[18] = read-out: Caspase-3 (Homo sapiens) (UniProt P42574); assay: LTEA_HepaRG_CASP3: Life Technologies and Expression Analysis (LTEA) Assay for cysteine-aspartic acid protease (CASP3) using HepaRG (AID 2283477)
Method in brief: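 Differentiated HepaRG cells, plated 48 h, were treated in duplicate in serum-free induction medium for 48 h with eight half-log concentrations up to 100 uM in 0.5% DMSO. CASP3 mRNA measured by qRT-PCR, normalized to ACTB, GAPDH, POLR2A.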

[19] = read-out: Cytochrome P450 (CYP24A1), CYP24A1 (gene 1591); assay: LTEA_HepaRG_CYP24A1: Life Technologies and Expression Analysis (LTEA) Assay for Cytochrome P450 (CYP24A1) using HepaRG (AID 2283478)
Method in brief: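 HepaRG cells plated 48 h, then exposed in duplicate in serum-free induction medium for 48 h to 8-point half-log series from 100 uM in 0.5% DMSO. CYP24A1 mRNA by Fluidigm qRT-PCR, normalized to ACTB, GAPDH, POLR2A; bidirectional fit versus DMSO.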

[20] = read-out: Cytochrome P450 (CYP1A2), CYP1A2 (gene 1544); assay: LTEA_HepaRG_CYP1A2: Life Technologies and Expression Analysis (LTEA) Assay for Cytochrome P450 (CYP1A2) using HepaRG (AID 2283479)
Method in brief: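 Differentiated human HepaRG cells in serum-free induction medium exposed 48 hours in duplicate to 8 half-log concentrations from 100 uM, 0.5% DMSO. CYP1A2 mRNA quantified by qRT-PCR, normalized to ACTB, GAPDH and POLR2A; bidirectional fitting versus DMSO.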

Measured: AC50

Chain of Broad substrate specificity ATP-binding cassette transporter ABCG2 (Homo sapiens) (Q9UNQ0 whole entry, looked up): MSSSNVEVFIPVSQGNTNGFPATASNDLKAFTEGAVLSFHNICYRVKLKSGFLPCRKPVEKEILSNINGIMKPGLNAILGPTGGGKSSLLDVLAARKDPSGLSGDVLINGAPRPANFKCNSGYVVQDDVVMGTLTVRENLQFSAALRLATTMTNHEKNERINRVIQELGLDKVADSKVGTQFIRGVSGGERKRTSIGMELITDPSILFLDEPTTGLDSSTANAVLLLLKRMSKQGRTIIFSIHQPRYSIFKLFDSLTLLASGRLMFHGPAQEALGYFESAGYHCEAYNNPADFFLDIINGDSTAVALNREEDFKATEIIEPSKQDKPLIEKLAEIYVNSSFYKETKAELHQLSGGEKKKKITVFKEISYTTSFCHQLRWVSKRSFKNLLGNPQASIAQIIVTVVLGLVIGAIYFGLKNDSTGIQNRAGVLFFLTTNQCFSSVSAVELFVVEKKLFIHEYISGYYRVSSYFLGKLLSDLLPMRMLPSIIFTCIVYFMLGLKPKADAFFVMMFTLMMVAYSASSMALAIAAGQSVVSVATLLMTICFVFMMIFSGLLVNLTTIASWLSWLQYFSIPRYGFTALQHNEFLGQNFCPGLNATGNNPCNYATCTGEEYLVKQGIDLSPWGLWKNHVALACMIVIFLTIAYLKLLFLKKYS
Chain of Apoptosis regulator Bcl-2 (Homo sapiens) (P10415 whole entry, looked up): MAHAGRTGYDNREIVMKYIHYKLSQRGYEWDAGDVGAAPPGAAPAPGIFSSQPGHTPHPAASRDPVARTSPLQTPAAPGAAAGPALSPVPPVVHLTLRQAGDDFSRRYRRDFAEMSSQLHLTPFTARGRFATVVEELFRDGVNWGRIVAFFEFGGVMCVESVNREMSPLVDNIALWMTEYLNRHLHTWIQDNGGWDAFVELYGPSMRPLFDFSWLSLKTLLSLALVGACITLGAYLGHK
Chain of Caspase-3 (Homo sapiens) (P42574 whole entry, looked up): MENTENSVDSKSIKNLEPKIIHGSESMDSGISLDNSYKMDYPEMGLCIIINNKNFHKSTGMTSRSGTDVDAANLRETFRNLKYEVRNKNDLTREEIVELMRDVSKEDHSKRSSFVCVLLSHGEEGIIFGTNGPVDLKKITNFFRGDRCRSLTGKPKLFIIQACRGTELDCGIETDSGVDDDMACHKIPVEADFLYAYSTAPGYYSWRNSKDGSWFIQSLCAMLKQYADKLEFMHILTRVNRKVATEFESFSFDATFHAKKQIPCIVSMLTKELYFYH

O=c1n(Cl)c(=O)n(Cl)c(=O)n1Cl
active: [20] 50 µM
inactive: all other assays above

CCOC(=O)C(C)OC(=O)c1cc(Oc2ccc(C(F)(F)F)cc2Cl)ccc1[N+](=O)[O-] (stereo not given)
active: [2] 32.2 µM | [5] 21.9 µM | [6] 19.2 µM | [7] 50 µM | [8] 2.11 µM | [13] 50 µM
inactive: all other assays above

Cc1cc(C)nc(Nc2ccccc2)n1
active: [20] 88.8 µM
inactive: all other assays above

CC(C)Nc1nc(Cl)nc(NC(C)C)n1
active: [1] 19.8 µM | [4] 73.3 µM | [5] 9.77 µM | [13] 24.8 µM
inactive: all other assays above

CC1(C)CON(Cc2ccccc2Cl)C1=O
active: [1] 9.19 µM | [5] 18.4 µM
inactive: all other assays above

CC(C)N1C(=O)N(c2ccccc2)CSC1=NC(C)(C)C
active: [1] 17.7 µM | [4] 94.4 µM | [6] 50 µM | [7] 84.3 µM | [9] 78.3 µM | [11] 77.4 µM | [13] 64.4 µM | [15] 81.8 µM | [16] 78.7 µM | [20] 50 µM
inactive: [2] | [3] | [5] | [8] | [10] | [12] | [14] | [17] | [18] | [19]

CCCCC(C#N)(Cn1cncn1)c1ccc(Cl)cc1 (stereo not given)
active: [1] 13.1 µM | [4] 91.7 µM | [6] 4.77 µM | [7] 50 µM | [13] 67 µM | [20] 19.3 µM
inactive: all other assays above

CC(C)NC(=O)N1CC(=O)N(c2cc(Cl)cc(Cl)c2)C1=O
active: [1] 3.58 µM | [2] 26.3 µM | [6] 15 µM | [8] 14.4 µM | [13] 13.2 µM | [15] 22.7 µM | [20] 8.18 µM
inactive: all other assays above

Nc1c(Cl)c(F)nc(OCC(=O)O)c1Cl
inactive: all assays above

CN/C(=N\[N+](=O)[O-])NCc1cnc(Cl)s1
active: [6] 28.6 µM | [13] 50 µM
inactive: all other assays above

CCCC(=NOCC)C1=C(O)CC(CC(C)SCC)CC1=O (stereo not given)
inactive: all assays above

CCOP(=O)(OCC)Oc1nc(Cl)c(Cl)cc1Cl
active: [3] 80.5 µM | [4] 79.2 µM | [5] 76.4 µM | [8] 74.9 µM | [13] 75.9 µM | [14] 76.6 µM | [15] 83.8 µM | [16] 68.4 µM
inactive: all other assays above

Source: PubChem BioAssay (EPA / NIEHS)
